# SENP8 block-1: inhibitors of human SENP8 protease; Q96LD8; purified SENP8, Z-RLRGG-aminoluciferin cleavage, luminescence; inhibition, % at 10 µM; 330,000 compounds, 1.2% hits; AID 2540; in the data active means inhibition above about 50%
# Target sequence (Q96LD8 whole entry, looked up): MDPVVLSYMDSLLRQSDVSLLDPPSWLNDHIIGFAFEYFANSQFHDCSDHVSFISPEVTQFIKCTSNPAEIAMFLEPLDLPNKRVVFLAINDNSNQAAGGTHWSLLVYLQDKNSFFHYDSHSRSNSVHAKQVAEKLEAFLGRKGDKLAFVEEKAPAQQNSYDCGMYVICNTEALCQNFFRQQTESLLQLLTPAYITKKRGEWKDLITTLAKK
# SENP8 block-2: SENP8 (human) protease inhibition. recombinant SENP8, Nedd8 substrate fluorescence. inhibition, % at 20 µM. 360,000 compounds, 0.64% hits; in the data active means inhibition mostly above about 40%, no sharp cut-off; inactive means mostly below about 27%
# SENP6 inh: SENP6 protease inhibition; Q9GZR1; Recombinant SENP6 catalytic domain, aminoluciferin luminescence; inhibition, % at 10 µM; 330,000 compounds, 1.8% hits;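 active means inhibition above about 50% at the single tested dose, limit read from the data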;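 further: plate controls were DMSO wells with enzyme for no effect and DMSO wells lacking enzyme for full effect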
# HSP90 inh: inhibitors of HSP90 luciferase refolding in rabbit reticulocyte lysate | luciferase refolding luminescence, 3 h | AID 1789 | inhibition, % at 5.6 µM | 290,000 compounds, 0.91% hits;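 active means inhibition above the screen-wide mean plus 3 SD, computed separately per campaign, cut at about 16% in these data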;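 further: 0% = DMSO wells and 100% = 60 µM geldanamycin wells; inhibitors lower the luminescence because luciferase stays unfolded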
# SENP7 inh: inhibitors of human SENP7 protease; Q9BQF6; recombinant SENP7, Z-RLRGG-aminoluciferin luminescence, 40 min; inhibition, % at 5 µM; 330,000 compounds, 1.5% hits; AID 434973;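 active means inhibition above about 50% at the single test dose, limit read from the data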;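 further: plate controls were DMSO with enzyme for no effect and no enzyme buffer wells for full effect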
# SENP8 confirm: human SENP8 inhibition, confirmed; shares compounds with SENP7 inh; Recombinant SENP8, Z-RLRGG-aminoluciferin luminescence, 60 min; inhibition, % at 12.5 µM; 6,200 compounds, 40% hits; AID 488912;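 active means mean inhibition across replicates above about 50%, limit read from the data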
# SENP6 conf: confirmation of human SENP6 protease inhibitors; shares compounds with SENP7 inh; recombinant SENP6, Z-RLRGG-aminoluciferin luminescence; inhibition, % at 12.5 µM; 6,200 compounds, 58% hits
# SENP7 confirm: confirmation of human SENP7 protease inhibitors; AID 488917; shares compounds with SENP7 inh; inhibition, % at 12.5 µM; 6,200 compounds, 69% hits; recombinant SENP7, Z-RLRGG-aminoluciferin luminescence, 40 min
# Casp3 SENP sel: caspase-3 inhibition (SENP selectivity assay); AID 488918; inhibition, % at 12.5 µM; shares compounds with SENP7 inh; 6,200 compounds, 60% hits; purified caspase-3, Z-DEVD-aminoluciferin luminescence, 60 min;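 active means mean inhibition above about 50%, limit read from the data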;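 further: plate controls were enzyme with DMSO for no effect and wells without caspase-3 for full effect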
# Target sequence (P42574 28-227 limits assumed): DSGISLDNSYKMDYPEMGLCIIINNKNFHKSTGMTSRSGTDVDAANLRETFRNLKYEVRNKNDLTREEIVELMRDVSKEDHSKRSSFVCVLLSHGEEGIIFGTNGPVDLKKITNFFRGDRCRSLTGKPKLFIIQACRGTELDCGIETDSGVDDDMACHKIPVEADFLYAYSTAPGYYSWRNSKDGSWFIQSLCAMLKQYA
# SENP luc ctr: interferes with luciferase luminescence in SENP counter-screen; Pre-incubated SENP8/Z-RLRGG-aminoluciferin, luciferase luminescence interference; 6,200 compounds, 39% hits; shares compounds with SENP7 inh; inhibition, % at 12.5 µM;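 active means mean inhibition above about 50% when retested at one dose, limit read from the data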;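 further: plate controls were DMSO wells with completed reaction for no effect and substrate without enzyme for full effect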
# Numbers without * were called inactive; i = inactive; · = not tested or not shown. Shown are actives, neighbours in structure and some others; about 2.8% of the full set was active somewhere.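 How the source made its calls, unless noted: active means mean inhibition above about 50% in the one-dose retest (limit read from the data); inactive means the rest.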
SMILES,SENP8 block-1,SENP8 block-2,SENP6 inh,HSP90 inh,SENP7 inh,SENP8 confirm,SENP6 conf,SENP7 confirm,Casp3 SENP sel,SENP luc ctr
CC1=NN(c2ccccc2C(=O)O)C(=O)C1N=Nc1ccccc1 (stereo not given),-4,28,-1,6,-1,·,·,·,·,·
COc1ccc(NC(=O)CN2C(=O)NC(C)(c3ccc(C)cc3)C2=O)cn1 (stereo not given),-10,2,-10,·,-6,·,·,·,·,·
CC(=O)c1ccc(NC(=O)CCn2c(=S)oc3ccccc32)cc1,-9,13,-8,1,-9,·,·,·,·,·
COC(=O)c1nn(-c2ccc(OC)cc2)c(=O)cc1O,2,1,0,3,2,·,·,·,·,·
N#Cc1ccc(C(=O)Nc2ccc3ccccc3c2)cc1,22,-8,29,-3,72*,32,37,81*,59*,5
N#Cc1c(N2CCCC(O)C2)nc(N)c2c(N)nc3c(c12)CC(=O)N3C12CC3CC(CC(C3)C1)C2 (stereo not given),97*,-303,96*,3,64*,-21,5,-4,-6,-5
O=C(N/N=C/c1ccc(OCC(=O)N2CCCCC2)cc1)c1ccccc1,4,1,-41,4,-3,·,·,·,·,·
CC(=O)NC1(c2ccccc2)CCN(CC(=O)N2CCC(C)CC2)CC1,-12,8,-22,1,-11,·,·,·,·,·
O=C(Nc1cccc(F)c1)c1ccc2c(c1)OCCO2,87*,2,89*,10,93*,-4,88*,99*,90*,89*
CCN(CC)S(=O)(=O)c1cccc(C(=O)Nc2ccccc2C(=O)N2CCOCC2)c1,-4,14,-4,0,5,·,·,·,·,·
CCc1ccc2oc(-c3cc(N=Cc4cccc(OC)c4O)ccc3O)nc2c1,92*,·,86*,6,89*,84*,84*,87*,76*,28
Cc1ccc(O)c(N=Nc2ccc(S(=O)(=O)N3CCCC3)cc2)c1,-3,18,14,-3,17,·,·,·,·,·
O=C(Nc1ccc2c(c1)OCO2)OCc1ccccc1,38,15,-22,1,60*,52*,51*,82*,53*,34
c1ccc(-c2noc(-c3ccc4c(c3)OCO4)n2)cc1,93*,-8,97*,-1,100*,92*,88*,96*,94*,31
Cc1ccc(C(=O)O/N=C(\N)c2nonc2N)cc1,97*,4,98*,-1,101*,98*,98*,101*,97*,97*
Cc1c(CN(C)C)c2c(n1C)C(=O)c1ccc(Br)cc1-2,-7,13,10,3,-1,·,·,·,·,·
COc1cc(C=C2CN(C)C(=O)C2=O)ccc1O,·,20,·,·,·,·,·,·,·,·
N#Cc1ccsc1NC(=O)CSc1nnnn1-c1ccc(O)cc1,35,10,52*,4,18,33,25,61*,34,33
CCOC(=O)N1CCC(NC(=O)CN2C(=O)CCSc3ccccc32)CC1,1,6,-8,-4,-11,·,·,·,·,·
O=C(c1ccco1)c1coc2c1cc(O)c1ccccc12,-5,21,60*,-1,20,-14,7,-1,1,-3
CC(C)(C)c1ccc(C(=O)NCC(=O)NNC(=O)c2ccccc2O)cc1,-3,-479,-3,·,-5,·,·,·,·,·
CC(=O)c1ccc(NC(=O)c2ccc3c(c2)C(=O)N(c2ccccn2)C3=O)cc1,4,15,2,0,3,·,·,·,·,·
N#Cc1c(/N=C/c2cccs2)sc2c1CCCCC2,92*,28,76*,7,97*,91*,94*,96*,87*,48
O=C(On1c(-c2ccccc2)nc2ccccc2c1=O)c1ccco1,2,-1,7,-4,5,·,·,·,·,·
